High-throughput results: PubChem BioAssay, several laboratories
In the library only some 4.3% were active in any assay of this set; here they are far more common.
SMARCA2 activ – SMARCA2 function activation, primary screen. MG213 cells, MMTV-luciferase reporter, dexamethasone, overnight. activation, % at 9.1 µM. 370,000 compounds, 1% hits; in the data active = activation above about 7.8%;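 note: 0% = vehicle wells and 100% = reference activator wells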
HSF1 inhib – HSF1 inhibition; NIH3T3-HGL HSE-luciferase, MG132-induced, luminescence 8 h; hits give low values; activity change, negative = inhibition, % at 7.5 µM (by protocol); 300,000 compounds, 0.77% hits;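 active = more than half of replicate wells show activity change below -50%, luminescence cut by over half; inconclusive = some wells, but at most half, below -50%; inactive = no replicate well below -50%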;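 note: luciferase reports HSF-1 transcriptional activity via heat shock element; 0% = median of DMSO wells and -100% = zero luminescence signal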
HSF1 activator – increases HSF-1 driven luciferase reporter signal; AID 504408; activation, % at 9 µM; NIH3T3-HGL HSF-1 luciferase reporter, MG132, 8 h; 100% = twice DMSO control signal; 300,000 compounds, 1.7% hits;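 active = mean replicate activation of at least 50% with a set share of replicates each reaching 50%; inconclusive = only one of those two conditions met; inactive = mean below 50% and too few replicates reaching it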;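 note: 0% = median of the neutral control wells and 100% = twice that signal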
MITF TRPM1 HTS – MITF TRPM1 promoter activation in melanoma cells; SK-MEL-5 TRPM1-promoter luciferase, 24 h; % of positive control, neutral wells = 0; activation, % at 12.5 µM; 300,000 compounds, 0.75% hits;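 active = mean activation of at least 80% with every replicate also reaching 80%; inconclusive = mean reaches 80% but some replicate falls short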;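 note: 0% = neutral control wells and 100% = parthenolide positive control wells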
Wnt act – Wnt/beta-catenin pathway activation | Wnt/beta-catenin reporter cell assay, activator, plate reader | AID 743398 | activation, % at 9.35 µM | 300,000 compounds, 1.2% hits; in the data active = activation above about 30%, passing the limit was not always enough; inconclusive = no clear call, values can overlap the other calls;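 note: 0% = neutral control wells and 100% = positive control wells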
esBAF inh – SWI/SNF esBAF complex inhibition; mouse ES cells, Bmi1-luciferase knock-in reporter, 24 h; 100% = twice the neutral-well signal; reporter increase, % at 12.5 µM; 350,000 compounds, 2% hits; AID 602393; in the data active = activation above about 40%; inconclusive = no clear call, values can overlap the other calls;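 note: 0% = median of the plate's neutral control wells and 100% = double that signal; a rise in the Bmi1 reporter signal indicates esBAF inhibition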
Active calls of the source: *; ? = inconclusive; nt = not tested or not shown.

SMILES	SMARCA2 activ	HSF1 inhib	HSF1 activator	MITF TRPM1 HTS	Wnt act	esBAF inh
CCC1Oc2ccc(C)cc2N(Cc2cccc(C)c2)C1=O (stereo not given)	-3.8	8.3	53.6*	5.7	0.1	7.7
CCOc1ccc(NC(=O)c2cccnc2C(=O)O)cc1	0.6	-65.8*	-67.5	13.4	nt	21.9
Cc1ccc(S(=O)(=O)/N=C2/C=C(C3C(=O)CC(C)(C)CC3=O)C(=O)c3ccccc32)cc1	-8.2	21.4	42.3	nt	62.5*	?
CCOc1ccc(NC(=O)c2ccccc2CO)cc1	3.6	8.5	-6.6	44.7	nt	?
Cc1ccccc1OCCNC(=O)c1ccc2ccccc2n1	6.7	44.4	86.3*	26.7	?	nt
O=C(O)CN1C(=O)/C(=C\c2ccccc2OCc2ccc(Cl)cc2Cl)SC1=S	-7.8	-66.5*	-70.2	nt	-7.1	-58.0
COc1cc2ccc(-c3ccc4ccccc4n3)cc2cc1OC	-2.7	nt	nt	nt	50.4*	nt
Cc1noc(C)c1NC(=O)Nc1cccc2c1O[C@H](CN(C)Cc1ccc(C(=O)O)cc1)[C@H](C)CN([C@@H](C)CO)C2=O	nt	nt	nt	nt	nt	-3.7
S=C(N/N=C/c1ccccc1Cl)Nc1ccccc1	2.9	29.8	72.4*	26.0	4.6	36.7
COc1ccccc1OCCCOc1ccc([N+](=O)[O-])cc1Cl	6.3	56.8	64.6*	nt	-2.1	55.9*
NC1(C#Cc2ccc3c(=O)c4ccccc4sc3c2)CCCCC1	0.6	nt	nt	43.5	7.2	-5.7
O=c1oc2cc(OCc3ccc(F)cc3F)ccc2cc1-c1ccccn1	-2.6	15.3	20.3	71.9	nt	45.3*
C=CCc1ccc(OCC(O)COCC)c(OC)c1 (stereo not given)	7.2	13.6	26.2	92.7*	nt	40.9*
CCCNC(=O)N(C)C[C@@H]1Oc2ncc(C3=CCCCC3)cc2C(=O)N([C@@H](C)CO)C[C@@H]1C	nt	nt	nt	nt	nt	-5.9
COc1cc(C)ccc1OCc1cc(C(=O)NCc2ccncc2)no1	6.8	15.9	1.0	74.8	?	51.7*
CC=Cc1ccc2n(c1=O)C[C@H]1[C@H](CO)[C@@H](C(=O)N3CCCCC3)N(CC3CC3)[C@@H]21 (mixture of isomers)	nt	nt	nt	nt	nt	0.3
Cc1ccc(S(=O)(=O)N(C)C[C@@H]2OCCCC[C@H](C)Oc3ccc(NC(=O)Nc4c(C)noc4C)cc3C(=O)N([C@H](C)CO)C[C@@H]2C)cc1	nt	nt	nt	nt	nt	2.7
CCc1ccc2c(c1)C(c1ccc([N+](=O)[O-])cc1)=NNC(c1ccc(F)cc1)=N2	-3.0	42.1	59.1*	nt	15.7	32.2
CCN(CC)c1ccc(NC(=O)C2CCCC2)cc1	0.7	4.2	-0.1	nt	1.8	15.6
CC(C)(C)Cc1nnc(NS(=O)(=O)c2ccc(F)cc2)s1	-4.8	-52.9*	-65.1	-8.5	-1.1	nt
CCOC(=O)c1ccc(NC(=O)C23CCC(C)(C(=O)O2)C3(C)C)cc1 (stereo not given)	4.1	-18.8	-8.4	46.2	nt	54.9*
Cc1ccc(-c2csc(NC(=O)C3=COCCO3)n2)cc1	7.6	22.1	34.4	?	nt	nt
CS(=O)(=O)NCCCNc1ccc(C(F)(F)F)cc1[N+](=O)[O-]	0.2	-4.1	-2.6	-6.1	-1.4	0.9
Cc1ccc(CNC(=O)Nc2ccccc2)c(C)c1	1.7	14.1	2.7	117.6*	11.1	70.8*
N#C[C@H]1N[C@H](CO)[C@@H]1c1ccc(C#Cc2cccnc2)cc1	nt	nt	nt	nt	nt	3.0
SMILES	SMARCA2 activ	HSF1 inhib	HSF1 activator	MITF TRPM1 HTS	Wnt act	esBAF inh
CN1CC=C2C(C#N)=C(N)C(C#N)(C#N)C(c3cccc(Cl)c3Cl)C2C1 (stereo not given)	1.3	63.5	113.3*	-4.8	nt	nt
O=C(Nc1ccccc1)C1CC(=O)N(Cc2ccccc2)C1 (stereo not given)	-1.4	-4.7	1.5	-8.9	-2.0	-0.4
O[C@@H]1C2CCCC1[C@]1(O)CCCCC1C2 (stereo not given in full)	0.1	37.6	53.3*	22.5	0.7	4.2
COC(=O)N/N=C/c1cccc(OCCSc2ccc(Cl)cc2)c1	-1.1	22.6	56.5*	3.7	nt	nt
O=C(Nc1ccccc1)N1CCCCN2[C@H](CO)[C@@H](c3ccc(C4=CCCCC4)cc3)[C@H]2C1	nt	nt	nt	nt	nt	-5.7
CCCN(C[C@@H]1N[C@@H](CO)[C@H]1c1ccc(-c2cccnc2)cc1)C(C)=O	nt	nt	nt	nt	nt	4.9
COc1ccc(S(=O)(=O)N(C)C[C@@H]2Oc3c(NC(=O)Nc4ccccc4)cccc3C(=O)N([C@@H](C)CO)C[C@@H]2C)cc1	nt	nt	nt	nt	nt	-0.9
C=CCOc1ccc2c(c1)CCC1C2CCC2(C)C(O)C(O)CC12 (stereo not given)	-0.8	nt	nt	14.1	7.0	30.2
